# According to PubChem BioAssay (NCATS):
# Results filed as inconclusive are left out. A number with no mark means an inactive call. Activity calls are given as the source filed them. Calls follow the shape of the dose curve; as a rule, active = well fitted cell-killing curve with a large enough effect; inconclusive = small, poorly fitted or top-dose-only effect; inactive = flat fitted curve, though single readings scatter.
# Experiment: Cell Viability - LYMP2-006 (AID 978); also: nearly all actives have a fitted effect of over 60% in size
# Settings: LYMP2-006 lymphoblastoid cell viability, qHTS; series mostly up to 92.2 µM; activity change, negative = cytotoxicity: at the top concentration
# Excerpt: NIH Chemical Genomics Center [NCGC]
# NIH Molecular Libraries Screening Centers Network [MLSCN]
# National Institutes of Environmental Health Sciences [NIEHS]
# National Toxicology Program [NTP]
# We have developed a 1536-well cell-based assay for quantitative high throughput screening (qHTS) against a number of cell lines to determine in vitro cytotoxicity of small molecules. This particular assay uses a human lymphoblastoid cell line (LYMP2-006) purchased from Coriell Institute for Medical Research.
# NCGC Assay Protocol Summary:
# The CellTiter-Glo luminescent cell viability assay (Promega) is a homogeneous method to measure the number of viable cells in culture. The end point readout of this assay is based on quantitation of intracellular ATP, an indicator of metabolic activity, using the luciferase reaction. Luciferase catalyzes the oxidation of beetle Luciferin to oxyluciferin and light in the presence of ATP. The luminescent signal is proportional to amount of ATP present.
# Using the CellTiter-Glo luminescent cell viability assay, the amount of cellular ATP was measured in the lymphoblastoid cell line with complete culture medium following compound treatment for 24 hours. The assay was performed in opaque white Kalypsys 1536-well plates. In the screen, tetraoctylammonium bromide was used as positive control. Library compounds were measured for their ability to cause acute toxicity in the cell line, as reflected by a decrease in intracellular ATP levels, in a concentration-dependent manner. […] AC50 values were determined from concentration-response data modeled with the standard Hill equation.
# qHTS protocol for CellTiter Glo lymphoblastoid cellular assay
# [Step] [Parameter] [Value] [Description]
# 1. Reagent; 5 uL; 2500 lymphoblastoid cells/well
# 2. Time; 5 hr; 37 C incubation
# 4. Controls; 23 nL; Tetraoctylammonium bromide 6.4pM to 92 uM
# 5. Time; 24 hr; 37 C incubation
# 6. Reagent; 5 uL; CellTiter Glo reagent
# 7. Time; 30 min; Room Temperature
# 8. Detection; Luminescence; Viewlux plate reader
# Keywords: cell viability, cytotoxicity, lymphoblastoid cell line, luminescence, NTPHTS, NTPHTS_NCGC, NIEHS, DSSTox, MLSMR, MLSCN, NIH Roadmap, qHTS, NCGC
# % is scaled to controls: 0 for no effect and ±100 for the full control effect; potency is read from the fitted curve at half-maximal effect.
SMILES,Potency,"activity change, negative = cytotoxicity"
O=C(/C=C/c1ccc(O)c(O)c1)OC1C[C@](O)(C(=O)O)C[C@@H](O)[C@H]1O (stereo partly drawn),inactive,
CC(=O)Nc1ccc(C(=O)CCl)cc1,10 µM (active),
O=C1OC2(c3cc(Br)c(O)c(Br)c3Oc3c2cc(Br)c(O)c3Br)c2c(Cl)c(Cl)c(Cl)c(Cl)c21,,-27.1%
O=Cc1ccc(Cl)c(Cl)c1,,3.27%
Cc1cc(Nc2ccc(O)cc2)ccc1N,50.1 µM (active),
CCCCCCCC[N+](CCCCCCCC)(CCCCCCCC)CCCCCCCC,5.01 µM (active),
Oc1ccc2cc(SSc3ccc4cc(O)ccc4c3)ccc2c1,50.1 µM (active),
Cc1cccc(O)c1C,,10.5%
Nc1ccc2cc3ccccc3cc2c1,,-2.96%
O=C=Nc1ccc(Cc2ccc(N=C=O)cc2)cc1,,11.5%
O=C1OC(O)C(C(Cl)Cl)=C1Cl (stereo not drawn),25.1 µM (active),
C=C(C)c1ccccc1,,-5.37%
Cc1cc(O)c(C(C)(C)C)cc1Sc1cc(C(C)(C)C)c(O)cc1C,31.6 µM (active),
O=[N+]([O-])c1cc([N+](=O)[O-])c2ccc(S(=O)(=O)O)cc2c1O,,0.191%
CN(C)c1ccc(C2(c3ccc(N(C)C)cc3)OC(=O)c3cc(N(C)C)ccc32)cc1,,-6.33%
O=C(OCC(COC(=O)c1ccccc1)(COC(=O)c1ccccc1)COC(=O)c1ccccc1)c1ccccc1,,-0.428%
c1ccc2c(c1)ccc1cc3c(ccc4ccccc43)cc12,,-0.156%
C=CC(=O)OCCOCCOC(=O)C=C,25.1 µM (active),
CNc1ccc(O)cc1,12.6 µM (active),
CCC(C)Nc1ccc(NC(C)CC)cc1 (stereo not drawn),5.01 µM (active),
CN1[C@H]2CC(OC(=O)[C@H](CO)c3ccccc3)C[C@H]1[C@H]1O[C@H]12 (stereo partly drawn),inactive,
c1ccc2c(c1)-c1cccc3c1c-2cc1ccccc13,,-10.3%
CCCCCC/C(C=O)=C\c1ccccc1,,9.31%
